Screen size: about 340,000 compounds; about 1,000 (0.29%) were called active. The sample holds actives, similar compounds and a random draw of the others, so the mix is not that of the screen. A number with no mark means an inactive call.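 Rule for the calls: active = mean replicate activation score at least 90 and every replicate individually at or above 90; inconclusive = only one of the two criteria met; inactive = neither criterion met.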

A short description of this assay: compounds raising miR-122 luciferase sensor output – cell-based, single point, plate reader, miR-122 inhibitor project, primary screen (AID 602342).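 Note: higher luciferase means less miR-122 activity so hits act as miR-122 inhibitors.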 Conditions: Huh7 miR-122 Renilla luciferase sensor, 48 h, hits give high values; at 12.5 µM unless noted.
Consider `C[C@]12CCC3C(CC[C@H]4C[C@@H](O)CC[C@]34C)C1CC[C@@H]2O` (stereo not given in full), for which the activation (reporter increase) was -9.92%.
On to `C[C@]12CC[C@H](O)C[C@H]1CC[C@@H]1C2CC[C@]2(C)[C@@H](C3=CC(=O)OC3)[C@@H](O)C[C@]12O` (stereo not given in full), for which the activation (reporter increase) is 339% (active).
The value for `C[C@]12CCC3C(CC[C@H]4C[C@@H](O)CC[C@]34C)C1C[C@@H](O)[C@H]2O` (stereo not given in full) was -6.69%.
In the case of `COc1ccc(-n2nnnc2C(c2cccc3ccccc23)N2CCC(n3c(=O)[nH]c4ccccc43)CC2)cc1` (stereo not given), the activation (reporter increase) is -6.36%.
Take `COC(=O)[C@H]1[C@H](CO)[C@H]2Cn3c(ccc(-c4ccccc4F)c3=O)[C@@H]1N2C(=O)C1CCC1`: the activation (reporter increase) was 3% [at 16.7 µM].
